What all share (assay): yeast three-hybrid, YBZ-1, SC-Leu-His + 0.5 mM 3-AT, 4 days
Common to all, as to details: tags: N-Gal4 AD-HA kept; label: inside an RPR1-promoter hybrid RNA with tandem MS2 sites; ssRNA

The target in one assay is PUM1 PUF domain R2-AWD (Homo sapiens, UniProt Q14671 828-1176, N899A;Y900W;Q903D). The gist of the method:
(§1)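 The interaction score is the logarithmic change in variant frequency from input to selection. It uses log2, with a pseudocount of 1 for absent variants, and frequencies came from PCR-amplified, Illumina-sequenced repeat regions. The libraries were Pumilio-1 PUF domains randomized at the three base-contacting residues per repeat, co-expressed with matching RNA elements in strain YBZ-1 (LexA–MS2 coat fusion, HIS3 reporter). Plating lasted four days on SC-Leu (input) or SC-Leu-His + 0.5 mM 3-AT (selection).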

The target in the next assay is PUM1 PUF domain R2-SWP (Homo sapiens, UniProt Q14671 828-1176, N899S;Y900W;Q903P). The procedure, abridged:
as §1

A further assay deals with PUM1 PUF domain R8-KKP (Homo sapiens, UniProt Q14671 828-1176, N1122K;Y1123K;Q1126P). The gist of the method:
as §1

In another assay the target is PUM1 PUF domain R3-IWM (Homo sapiens, UniProt Q14671 828-1176, C935I;R936W;Q939M). The procedure, abridged:
as §1

The target in the next assay is PUM1 PUF domain R3-ACR (Homo sapiens, UniProt Q14671 828-1176, C935A;R936C;Q939R). The procedure, abridged:
as §1

Another assay addresses PUM1 PUF domain R7-RTM (Homo sapiens, UniProt Q14671 828-1176, S1079R;N1080T;E1083M). The gist of the method:
as §1

The target in another assay is PUM1 PUF domain R3-GRL (Homo sapiens, UniProt Q14671 828-1176, C935G;Q939L). The procedure, abridged:
as §1

In the next assay the target is PUM1 PUF domain R1-IRR (Homo sapiens, UniProt Q14671 828-1176, S863I;Q867R). The gist of the method:
as §1

Another assay has as its target PUM1 PUF domain R1-RKD (Homo sapiens, UniProt Q14671 828-1176, S863R;R864K;Q867D). The gist of the method: as §1
Another assay has as its target PUM1 PUF domain R5-TRF (Homo sapiens, UniProt Q14671 828-1176, C1007T;Q1011F). The procedure, abridged:
as §1

The next assay concerns the target PUM1 PUF domain R5-GRN (Homo sapiens, UniProt Q14671 828-1176, C1007G;Q1011N). The procedure, abridged:
as §1

The next assay deals with T1, PUM1 PUF domain R6-AFE (Homo sapiens, UniProt Q14671 828-1176, N1043A;Y1044F;Q1047E).
T1 sequence: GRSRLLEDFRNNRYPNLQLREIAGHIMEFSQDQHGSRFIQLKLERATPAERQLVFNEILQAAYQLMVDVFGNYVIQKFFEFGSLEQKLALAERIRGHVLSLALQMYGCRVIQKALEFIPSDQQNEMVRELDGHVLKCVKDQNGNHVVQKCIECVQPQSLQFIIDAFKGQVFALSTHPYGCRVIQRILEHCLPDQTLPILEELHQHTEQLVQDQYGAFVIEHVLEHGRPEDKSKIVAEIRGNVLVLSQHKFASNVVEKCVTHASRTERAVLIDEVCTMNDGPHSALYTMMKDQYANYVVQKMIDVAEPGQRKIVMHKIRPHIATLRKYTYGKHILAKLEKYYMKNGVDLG
The procedure, abridged: as §1

The target of the next assay is PUM1 PUF domain R1-KRT (Homo sapiens, UniProt Q14671 828-1176, S863K;Q867T). The procedure, abridged:
as §1

The next assay deals with PUM1 PUF domain R4-EYA (Homo sapiens, UniProt Q14671 828-1176, N971E;H972Y;Q975A). The gist of the method:
as §1

Another assay has as its target PUM1 PUF domain R5-PRQ (Homo sapiens, UniProt Q14671 828-1176, C1007P). The procedure, abridged:
as §1

A further assay deals with PUM1 PUF domain R5-KRQ (Homo sapiens, UniProt Q14671 828-1176, C1007K). The gist of the method:
as §1

For the next assay, the target named is PUM1 PUF domain R8-RGW (Homo sapiens, UniProt Q14671 828-1176, N1122R;Y1123G;Q1126W). The procedure, abridged:
as §1

The next assay deals with T2, PUM1 PUF domain R6-HWL (Homo sapiens, UniProt Q14671 828-1176, N1043H;Y1044W;Q1047L).
T2 sequence: T1 sequence with A216H, F217W, E220L
The gist of the method:
as §1

In a further assay the target is PUM1 PUF domain R5-EYG (Homo sapiens, UniProt Q14671 828-1176, C1007E;R1008Y;Q1011G). The gist of the method: as §1
Another assay addresses PUM1 PUF domain R5-RDG (Homo sapiens, UniProt Q14671 828-1176, C1007R;R1008D;Q1011G). The procedure, abridged:
as §1

Residue numbers refer to the chain shown, from its start.

As for “GGCUAGAACUAGUGGAUCCCCCGGCGCCCGGCGGCUCGAGCCCGGGUAAGUGUAAAAAGUCUGCAUGCCGCCGGGCGCCAUGCCUGCAGGUCGACUCUAGAAAACAUG”, the binding signal in the assay with PUM1 PUF domain R2-AWD was 6.66 log2 enrichment (interaction score); with PUM1 PUF domain R2-SWP, 5.19 log2 enrichment (interaction score).
For the sequence “GGCUAGAACUAGUGGAUCCCCCGGCGCCCGGCGGCUCGAGCCCGGGUAAGCGUAAAUAGUCUGCAUGCCGCCGGGCGCCAUGCCUGCAGGUCGACUCUAGAAAACAUG”, the binding signal with PUM1 PUF domain R8-KKP was 3.24 log2 enrichment (interaction score).
For “GGCUAGAACUAGUGGAUCCCCCGGCGCCCGGCGGCUCGAGCCCGGGUAAGUGUAAGUAGUCUGCAUGCCGCCGGGCGCCAUGCCUGCAGGUCGACUCUAGAAAACAUG”, the binding signal was 4.14 log2 enrichment (interaction score) with PUM1 PUF domain R3-IWM and 4.11 log2 enrichment (interaction score) in the assay with PUM1 PUF domain R3-ACR.
Regarding “GGCUAGAACUAGUGGAUCCCCCGGCGCCCGGCGGCUCGAGCCCGGGUAAGUUUAAAUAGUCUGCAUGCCGCCGGGCGCCAUGCCUGCAGGUCGACUCUAGAAAACAUG”, the binding signal with PUM1 PUF domain R7-RTM was 2.58 log2 enrichment (interaction score).
For “GGCUAGAACUAGUGGAUCCCCCGGCGCCCGGCGGCUCGAGCCCGGGUAAGUGUAAUUAGUCUGCAUGCCGCCGGGCGCCAUGCCUGCAGGUCGACUCUAGAAAACAUG”, the figures for the binding signal with PUM1 PUF domain R3-GRL and with PUM1 PUF domain R3-ACR were 0.66 log2 enrichment (interaction score) and 3.08 log2 enrichment (interaction score), respectively.
As to “GGCUAGAACUAGUGGAUCCCCCGGCGCCCGGCGGCUCGAGCCCGGGUAAGUGUAAAUUGUCUGCAUGCCGCCGGGCGCCAUGCCUGCAGGUCGACUCUAGAAAACAUG”, the binding signal with PUM1 PUF domain R1-IRR was 2.12 log2 enrichment (interaction score); with PUM1 PUF domain R1-RKD it was 2.73 log2 enrichment (interaction score).
For “GGCUAGAACUAGUGGAUCCCCCGGCGCCCGGCGGCUCGAGCCCGGGUAAGUGUUAAUAGUCUGCAUGCCGCCGGGCGCCAUGCCUGCAGGUCGACUCUAGAAAACAUG”, the binding signal in the assay with PUM1 PUF domain R5-TRF is 3.8 log2 enrichment (interaction score); in the assay with PUM1 PUF domain R5-GRN, 3.83 log2 enrichment (interaction score).
Take “GGCUAGAACUAGUGGAUCCCCCGGCGCCCGGCGGCUCGAGCCCGGGUAAGUGAAAAUAGUCUGCAUGCCGCCGGGCGCCAUGCCUGCAGGUCGACUCUAGAAAACAUG”: in the assay with PUM1 PUF domain R6-AFE, the binding signal was 3.96 log2 enrichment (interaction score).
As to “GGCUAGAACUAGUGGAUCCCCCGGCGCCCGGCGGCUCGAGCCCGGGUAAGUGUAAAUGGUCUGCAUGCCGCCGGGCGCCAUGCCUGCAGGUCGACUCUAGAAAACAUG”, the binding signal with PUM1 PUF domain R1-KRT is 4.9 log2 enrichment (interaction score).
Turning to “GGCUAGAACUAGUGGAUCCCCCGGCGCCCGGCGGCUCGAGCCCGGGUAAGUGUACAUAGUCUGCAUGCCGCCGGGCGCCAUGCCUGCAGGUCGACUCUAGAAAACAUG”, in the assay with PUM1 PUF domain R4-EYA, the binding signal is 0.75 log2 enrichment (interaction score).
Take “GGCUAGAACUAGUGGAUCCCCCGGCGCCCGGCGGCUCGAGCCCGGGUAAGUGUAAAUCGUCUGCAUGCCGCCGGGCGCCAUGCCUGCAGGUCGACUCUAGAAAACAUG”: the binding signal with PUM1 PUF domain R1-IRR was 2.25 log2 enrichment (interaction score).
Take “GGCUAGAACUAGUGGAUCCCCCGGCGCCCGGCGGCUCGAGCCCGGGUAAGUGUAAAGAGUCUGCAUGCCGCCGGGCGCCAUGCCUGCAGGUCGACUCUAGAAAACAUG”: the binding signal with PUM1 PUF domain R2-SWP is 7.17 log2 enrichment (interaction score).
As for “GGCUAGAACUAGUGGAUCCCCCGGCGCCCGGCGGCUCGAGCCCGGGUAAGUGUAUAUAGUCUGCAUGCCGCCGGGCGCCAUGCCUGCAGGUCGACUCUAGAAAACAUG”, the binding signal with PUM1 PUF domain R4-EYA is 3.44 log2 enrichment (interaction score).
Take “GGCUAGAACUAGUGGAUCCCCCGGCGCCCGGCGGCUCGAGCCCGGGUAAGUCUAAAUAGUCUGCAUGCCGCCGGGCGCCAUGCCUGCAGGUCGACUCUAGAAAACAUG”: in the assay with PUM1 PUF domain R7-RTM, the binding signal was 0.72 log2 enrichment (interaction score).
In the case of “GGCUAGAACUAGUGGAUCCCCCGGCGCCCGGCGGCUCGAGCCCGGGUAAGUGUAAAUAGUCUGCAUGCCGCCGGGCGCCAUGCCUGCAGGUCGACUCUAGAAAACAUG”, the binding signal with PUM1 PUF domain R5-PRQ is 3.84 log2 enrichment (interaction score); in the assay with PUM1 PUF domain R6-AFE, 1.28 log2 enrichment (interaction score); in the assay with PUM1 PUF domain R5-KRQ, 2.89 log2 enrichment (interaction score); with PUM1 PUF domain R8-RGW, 2.47 log2 enrichment (interaction score); with PUM1 PUF domain R6-HWL, 6.48 log2 enrichment (interaction score); with PUM1 PUF domain R5-TRF it was 3.08 log2 enrichment (interaction score). Besides, the binding signal with PUM1 PUF domain R3-GRL was 2.71 log2 enrichment (interaction score); in the assay with PUM1 PUF domain R3-ACR, 0.84 log2 enrichment (interaction score); with PUM1 PUF domain R5-GRN it was 3.37 log2 enrichment (interaction score); with PUM1 PUF domain R4-EYA, 2.34 log2 enrichment (interaction score).
Regarding “GGCUAGAACUAGUGGAUCCCCCGGCGCCCGGCGGCUCGAGCCCGGGUAAGUGUGAAUAGUCUGCAUGCCGCCGGGCGCCAUGCCUGCAGGUCGACUCUAGAAAACAUG”, the binding signal was 4.35 log2 enrichment (interaction score) with PUM1 PUF domain R5-EYG, 2.49 log2 enrichment (interaction score) in the assay with PUM1 PUF domain R5-RDG, 0.49 log2 enrichment (interaction score) with PUM1 PUF domain R5-KRQ and 2.92 log2 enrichment (interaction score) in the assay with PUM1 PUF domain R5-GRN.
For “GGCUAGAACUAGUGGAUCCCCCGGCGCCCGGCGGCUCGAGCCCGGGUAAGUGGAAAUAGUCUGCAUGCCGCCGGGCGCCAUGCCUGCAGGUCGACUCUAGAAAACAUG”, the binding signal with PUM1 PUF domain R6-AFE was 3.97 log2 enrichment (interaction score).
With “GGCUAGAACUAGUGGAUCCCCCGGCGCCCGGCGGCUCGAGCCCGGGUAAGUGUCAAUAGUCUGCAUGCCGCCGGGCGCCAUGCCUGCAGGUCGACUCUAGAAAACAUG”, the binding signal with PUM1 PUF domain R5-KRQ is 5.21 log2 enrichment (interaction score); with PUM1 PUF domain R5-GRN it was 1.4 log2 enrichment (interaction score).

These data come from publication PMC8384837, “Expanding the binding specificity for RNA recognition by a PUF domain”.
